Measurements reported in PubChem BioAssay (NCI).
“And” between values parts separate entries of the source, which are not always exact repeats. Equal entries are not always repeated. About 83,000 compounds went through this panel and 20% of them were active in at least one assay; those are over-represented in the sample as a whole.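 The endpoint reported here, percent growth, reads 100 for growth as untreated, 0 for no net growth and -100 for all cells dead.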 The source made the active and inactive calls. The calls were made as follows: active = growth percent below 10; inactive = the rest.

Tested on: MDA-MB-468 breast
Assay: NCI-60 one-dose screen, 48 h (100 = growth as untreated, 0 = no growth, -100 = all killed)
Conditions: 10 µM unless noted

Compound	growth
Cc1cccc(N2CCN(C(C)C#N)CC2)c1 (stereo not drawn)	100% (inactive)
C=CC[PH+](c1ccccc1)c1ccccc1.C=CC[PH+](c1ccccc1)c1ccccc1.[Pt+2].[S-]c1nc2ccccc2[nH]1.[S-]c1nc2ccccc2[nH]1	-14% (active)
CN1CCC(c2c[nH]c3ccccc23)C1 (stereo not drawn)	116% (inactive)
CCC1(NC(=O)c2cc(F)c(F)c(F)c2F)C(=O)NC(=O)N(C(C)C)C1=O (stereo not drawn)	95.2% (inactive)
C/C(=C\c1ccn(-c2ccc(N)cc2)n1)[C@@H]1C[C@@H]2O[C@]2(C)CCC[C@H](C)[C@H](O)[C@@H](C)C(=O)C(C)(C)[C@@H](O)CC(=O)O1	13.9% (inactive)
CN1C(=O)NC(=O)C(N=Nc2ccc(Cl)cc2)C1=O (stereo not drawn)	90.4% (inactive)
CCOC(=O)N[C@H]1CCc2c(Br)c(OC)c(OC)c(OC)c2-c2ccc(SC)c(=O)cc21	-14.7% (active)
O=C(NCc1ccc([N+](=O)[O-])cc1)Nc1ccc(S(=O)(=O)F)cc1	40.4% (inactive)
COc1ccc2c(c1)c(-c1nc(-c3c[nH]c4ncccc34)cs1)cn2CCN1CCOCC1	0.314% (active)
CC(=O)O[C@H]1C(=O)[C@@]2(C)[C@H]([C@H](OC(=O)c3ccccc3)[C@]3(O)C[C@H](OC(=O)[C@H](OC(=O)OCC4COC(C)(C)O4)[C@@H](NC(=O)c4ccccc4)c4ccccc4)C(C)=C1C3(C)C)[C@]1(OC(C)=O)CO[C@@H]1C[C@@H]2O (stereo partly drawn)	2.65% (active)
CCCCCCCCCCCCCCCC[n+]1ccccc1	-33.2% (active) and -13.9% (active)
C1CCC([PH+](C2CCCCC2)C2CCCCC2[PH+](C2CCCCC2)C2CCCCC2)CC1.O=C(C1[CH-]CCCC1)C1CCCC[N-]1.[Au] (stereo not drawn)	-40.3% (active)
CC1=C2[C@@H](CC1)[C@]1(C)O[C@@](C(C)C)(C[C@H]1O)[C@H]2OC(=O)C1CC1c1ccccc1 (stereo partly drawn)	94.6% (inactive)
CC[C@]12C=CCN3CC[C@]4(C(=C(C(=O)OC)C1)Nc1cc(OC)c(OC(C)=O)cc14)[C@@H]32	50.3% (inactive)
C[C@]12CC[C@H]3[C@@H](C[C@@H]4SC(Nc5cccc(F)c5)=N[C@@]45CC(=O)CC[C@]35C)[C@@H]1CCC2=O	-2.99% (active)
Cc1cc[c-]cc1.Fc1c[c-]c(-c2ccccn2)c(F)c1.[Pt+2].c1ccc([PH+](c2ccccc2)c2ccccn2)cc1	51% (inactive)
O=C1NC(=O)C(Cc2ccccc2)(Cc2ccccc2)C(=O)N1	113% (inactive)
COC(=O)[C@@H](C)C[C@H](Cc1ccccc1)NC(=O)c1csc([C@@H](C[C@H](C(C)C)N(C)C(=O)[C@@H](NC(=O)[C@H]2CCCCN2C)C2CC2)OC(C)=O)n1	0.846% (active)
O=C(O)C1C(C(=O)O)C2(Cl)C(Cl)=C(Cl)C1(Cl)C2(Cl)Cl (stereo not drawn)	105% (inactive) and 113% (inactive)

Compound	growth
CC(C)(C)OOC(=O)/C=C\C(=O)OOC(C)(C)C	108% (inactive)
C[As](=O)(O)c1ccc(C(=O)O)cc1	99.8% (inactive)
CC(=O)OC1CCC2(C)C(=CCC3C4CC(CN5CC5)C(=O)C4(C)CCC32)C1 (stereo not drawn)	1.98% (active)
CN1CCC(O)(c2ccc(F)cc2)C(C(=O)c2ccc(F)cc2)C1 (stereo not drawn)	44.2% (inactive)
O=[N+]([O-])c1cccc([As]=[As]c2cccc([N+](=O)[O-])c2)c1 (stereo not drawn)	-78.5% (active)
O=[N+]([O-])/C=C\c1ccc2c(c1)OCO2	82% (inactive)
NNc1ccccc1	109% (inactive)
CCCCn1c(=O)c(C(=O)NCc2ccccc2Cl)c(O)c2ccccc21	70.6% (inactive)
O=[N+]([O-])c1cnc[nH]1	108% (inactive)
C=C1[C@@H](C)[C@H]2[C@H](Cc3ccccc3)NC(=O)[C@]23[C@@H](O)/C=C/[C@@](C)(O)C(=O)[C@@H](C)C/C=C/[C@H]3[C@@H]1O	-39% (active)
CC(=O)O[C@H]1CC[C@H]2[C@@H]3CC=C4c5nc(-c6ccccc6)sc5CC[C@]4(C)[C@H]3CC[C@]12C	57.2% (inactive)
CC12CC[C@H](O)C=C1/C(=N/O)CC1C2CCC2(C)C1CC[C@@H]2O (stereo partly drawn)	100% (inactive)
C/C1=C/C(=O)O[C@@H]2C[C@@H](CC[C@H](C)/C=C\C=C\CC1)O[C@@](O)([C@@H]1CSC(=O)N1CO)C2	10.3% (inactive)
O=Cc1cn(Cc2ccccc2)c2ccccc12	2.33% (active)
O=c1cc[nH]c(=O)o1	105% (inactive)
C[Se]C(=O)c1ccccc1OC(C)=O	45% (inactive)
O=C1NC(=O)C(=Cc2cn(C(=O)c3ccccc3)c3ccccc23)C(=O)N1	101% (inactive)
[O]=[Sn]([CH]1CCCCC1)[CH]1CCCCC1	-92.2% (active)
COC(=O)[C@@H](C)C[C@H](Cc1ccccc1)NC(=O)c1csc([C@@H](C[C@H](C(C)C)N(C)C(=O)[C@@H](NC(=O)[C@H]2CCCCN2C)C(C(F)(F)F)C(F)(F)F)OC(C)=O)n1	51.7% (inactive)
